From PubChem BioAssay (EPA / NIEHS)
Several values for one entry are separate records, joined by “and”; a condition that tells them apart may be missing. Equal entries are not always repeated. Some structures have more than one record in an assay (separate samples or runs), and their calls can disagree. Activity calls are given as the source filed them. How the source made its calls, unless noted: active means hit-call score of the fitted dose curve at least 0.9, where 1 is the maximum; inactive means score below 0.9.

Legend:
[1] = CCTE_Shafer_MEA_dev_burst_duration_mean: CCTE's Neural Network Formation Assay for Mean Burst Duration, Shafer Lab (AID 2284045);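 on AC50: curve fitted for loss meaning shorter burst duration than DMSO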
Outline: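 Rat cortical cultures, 1.5 x 10^5 cells/well with laminin drop; continuous dosing days 0–12, media plus treatment refreshed DIV 5, 9. AxIS adaptive spike detection; mean single-electrode burst duration, AUC over four recordings, negative direction vs DMSO.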

[2] = CCTE_Shafer_MEA_dev_interburst_interval_mean: CCTE's Neural Network Formation Assay for Mean Interburst Interval, Shafer Lab (AID 2284046);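 further: well-mean interburst interval of bursting electrodes as AUC over four recording days; curve fitted for decrease in interburst interval relative to DMSO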
Outline: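 Network formation assay in primary rat cortical cultures, exposed from DIV 0 to 12. Mean interburst interval per well, integrated as AUC over four recordings.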

[3] = CCTE_Shafer_MEA_dev_inter_network_spike_interval_mean: CCTE's Neural Network Formation Assay for Mean Inter-network Spike Interval, Shafer Lab (AID 2284047);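 on AC50: potency for a decrease in mean inter-network spike interval below DMSO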
Outline: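 Compound was given at plating to primary rat cortical neurons and renewed with full medium changes on DIV 5 and 9. Extracellular activity was recorded on days 5, 7, 9, 12; AUC values were fitted for loss relative to DMSO control.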

[4] = CCTE_Shafer_MEA_dev_network_spike_number: CCTE's Neural Network Formation Assay for Number of Network Spikes, Shafer Lab (AID 2284048);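 further: synchronized bursts across electrodes counted on days 5 7 9 12 and integrated as AUC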;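 on AC50: fit as a loss of signal meaning fewer network spikes than DMSO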
Outline: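 Rat cortical primary cultures on 48-well MEA (16 electrodes/well); continuous exposure DIV 0–12, full medium and treatment exchange DIV 5, 9. Readout: network spike count, AxIS adaptive detection, recordings DIV 5/7/9/12 collapsed to AUC; loss-of-signal fit, DMSO baseline.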

[5] = CCTE_Shafer_MEA_dev_network_spike_peak: CCTE's Neural Network Formation Assay for Mean Number of Electrodes in Network Spike, Shafer Lab (AID 2284049);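 on AC50: fitted for loss of signal meaning fewer electrodes in network spikes than DMSO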
Outline: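 Network-spike peak electrode count from recordings on days 5, 7, 9 and 12 was combined as trapezoidal area under the curve. Rat cortical cultures were treated continuously from plating, with compound renewed at each feed (DIV 5, 9); fits versus DMSO.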

[6] = CCTE_Shafer_MEA_dev_spike_duration_mean: CCTE's Neural Network Formation Assay for Mean Spike Duration, Shafer Lab (AID 2284051);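 further: mean network spike duration pooled as area under curve over DIV 5 to 12 recordings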;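 on AC50: potency for a decrease in mean network spike duration versus DMSO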
Outline: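 With DMSO as baseline, loss of mean network spike duration was scored from extracellular recordings of rat cortical neurons on MEA plates. Exposure spanned plating to DIV 12; the four recording days were collapsed into one AUC value.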

[7] = CCTE_Shafer_MEA_dev_network_spike_duration_std: CCTE's Neural Network Formation Assay for Standard Deviation of Network Spike Duration, Shafer Lab (AID 2284052);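 further: area under curve of spike duration SD across recording days 5 to 12; hits are decreases in network spike duration SD versus DMSO vehicle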
Outline: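 Developing networks of rat cortical neurons were exposed over twelve days in vitro on 48-well MEA plates. Trapezoidal AUC of recordings (DIV 5–12) was analysed for signal loss relative to DMSO vehicle.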

[8] = CCTE_Shafer_MEA_dev_per_network_spike_spike_number_mean: CCTE's Neural Network Formation Assay for Mean Number of Spikes in a Network Spike, Shafer Lab (AID 2284053);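 on AC50: fitted as decrease in spikes per network spike relative to DMSO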
Outline: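 First, rat cortical cells (1.5 x 10^5/well) were seeded onto MEA wells; second, dosing began at plating and was refreshed on DIV 5 and 9; finally, network-spike spike counts across DIV 5–12 were summarized as AUC.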

[9] = CCTE_Shafer_MEA_dev_per_network_spike_spike_percent: CCTE's Neural Network Formation Assay for Percent of Spikes in a Network Spike, Shafer Lab (AID 2284054)
Outline: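 Read-out: percent of spikes falling in a 0.05 s window at network-spike peak, from spontaneous MEA recordings on days 5, 7, 9 and 12; trapezoidal AUC; loss of signal versus DMSO. Rat cortical cultures, compound present throughout.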

DIO2 (gene 1734) = assay: CCTE_GLTED_hDIO2: CCTE's human Deiodinase 2 (DIO2) Inhibition Assay, Great Lakes Toxicology and Ecology Division (GLTED) Lab (AID 2284050; active means hit-call score of the fitted dose curve at least 0.9, where 1 is the maximum)
Outline: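 Triplicate cell-free incubations (3 h) of human DIO2 with chemical preceded colorimetric Sandell-Kolthoff quantitation of liberated iodide; DMSO served as negative control for curve fitting.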

Measured: AC50

CCCN(CCC)C(=O)SCC
not listed: DIO2 (gene 1734)
inactive: all other assays above

CCCN(CCC)c1c([N+](=O)[O-])cc(C(F)(F)F)c(N)c1[N+](=O)[O-]
active: DIO2 (gene 1734) 20 µM

CCN(CC)C(=O)c1cccc(C)c1
not listed: DIO2 (gene 1734)
inactive: all other assays above

S=C([S-])NCCNC(=S)[S-].[Mn+2]
active: [3] 1.19 µM
not listed: [8] | DIO2 (gene 1734)
inactive: all other assays above

CC(=O)S[C@@H]1CC2=CC(=O)CC[C@]2(C)[C@H]2CC[C@@]3(C)[C@@H](CC[C@@]34CCC(=O)O4)[C@H]12
active: DIO2 (gene 1734) 26.1 µM

CC(C)CCCCCCc1ccc(O)cc1
active: DIO2 (gene 1734) 93.1 µM

CC(C)(c1ccc(O)cc1)c1ccc(O)cc1
active: [5] 20.8 µM | [6] 15 µM | [8] 15 µM | [9] 6.65 µM
inactive: [1] | [2] | [3] | [4] | [5] | [6] | [7] | [8] | [9]

OB(O)O
not listed: DIO2 (gene 1734)
inactive: all other assays above

COCCO
not listed: DIO2 (gene 1734)
inactive: all other assays above

CCOC(=O)C(C)Oc1ccc(Oc2nc3ccc(Cl)cc3o2)cc1 (configuration not stated)
active: DIO2 (gene 1734) 44.6 µM

S=C(S)NCCNC(=S)S.[Mn+2].[S-]C([S-])=NCCN=C([S-])[S-].[Zn+2]
inactive: [1] | [2] | [3] | [4] | [5] | [6] | [7] | [8] | [9]
active: [5] 7.52 µM | DIO2 (gene 1734) 50 µM | [6] 2.42 µM

CC1(C)C(C=C(Cl)Cl)C1C(=O)OCc1cccc(Oc2ccccc2)c1 (configuration not stated)
active: [2] 25.4 µM and 10.1 µM | [5] 23.2 µM and 9.11 µM | [6] 21.3 µM and 10.1 µM | [8] 17.3 µM and 10.1 µM | [9] 22.2 µM and 5.34 µM
inactive: [1] | [3] | [4] | [7]

Cc1nn(C)c(Oc2ccccc2)c1C=NOCc1ccc(C(=O)OC(C)(C)C)cc1
active: [1] 0.000277 µM | [2] 2.91 nM | [3] 0.00361 µM | [4] 0.0014 µM | [5] 0.00317 µM | [6] 0.00141 µM | [7] 0.000953 µM | [8] 0.00249 µM | [9] 0.00238 µM

CCCCC(CC)CN1C(=O)C2C3C=CC(C3)C2C1=O (configuration not stated)
not listed: DIO2 (gene 1734)
inactive: all other assays above

C#CCOC(=O)[C@@H](C)Oc1ccc(Oc2ncc(Cl)cc2F)cc1
not listed: DIO2 (gene 1734)
inactive: all other assays above

O=C(O)c1ccccc1
not listed: DIO2 (gene 1734)
inactive: all other assays above

CCCCOCCOCCOCc1cc2c(cc1CCC)OCO2
active: [5] 16.9 µM
not listed: DIO2 (gene 1734)
inactive: all other assays above

Oc1ccc(C(c2ccc(O)cc2)C(Cl)(Cl)Cl)cc1
active: [5] 12.9 µM | DIO2 (gene 1734) 100 µM | [6] 4.75 µM | [8] 3.73 µM
inactive: all other assays above

CSC(=O)c1cccc2nnsc12
not listed: DIO2 (gene 1734)
inactive: all other assays above

CCCCCOC(=O)COc1cc(N2C(=O)C3=C(CCCC3)C2=O)c(F)cc1Cl
active: DIO2 (gene 1734) 59.5 µM
